# High-throughput results (PubChem BioAssay)
# RBX1-CUL1 inh: human ROC1-CUL1 E3 ligase inhibition. P62877+Q13616. in vitro K48 di-Ub FRET, acceptor:donor ratio, 45 min. inhibition, % at 10 µM. 140,000 tested, 0.6% active. AID 1347404; in the data active = inhibition above about 25%
# Target sequence (P62877 whole entry, looked up): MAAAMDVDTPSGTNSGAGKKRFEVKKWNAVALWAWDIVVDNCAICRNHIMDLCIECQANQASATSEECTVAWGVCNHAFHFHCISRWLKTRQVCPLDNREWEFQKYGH
# Target sequence (Q13616 whole entry, looked up): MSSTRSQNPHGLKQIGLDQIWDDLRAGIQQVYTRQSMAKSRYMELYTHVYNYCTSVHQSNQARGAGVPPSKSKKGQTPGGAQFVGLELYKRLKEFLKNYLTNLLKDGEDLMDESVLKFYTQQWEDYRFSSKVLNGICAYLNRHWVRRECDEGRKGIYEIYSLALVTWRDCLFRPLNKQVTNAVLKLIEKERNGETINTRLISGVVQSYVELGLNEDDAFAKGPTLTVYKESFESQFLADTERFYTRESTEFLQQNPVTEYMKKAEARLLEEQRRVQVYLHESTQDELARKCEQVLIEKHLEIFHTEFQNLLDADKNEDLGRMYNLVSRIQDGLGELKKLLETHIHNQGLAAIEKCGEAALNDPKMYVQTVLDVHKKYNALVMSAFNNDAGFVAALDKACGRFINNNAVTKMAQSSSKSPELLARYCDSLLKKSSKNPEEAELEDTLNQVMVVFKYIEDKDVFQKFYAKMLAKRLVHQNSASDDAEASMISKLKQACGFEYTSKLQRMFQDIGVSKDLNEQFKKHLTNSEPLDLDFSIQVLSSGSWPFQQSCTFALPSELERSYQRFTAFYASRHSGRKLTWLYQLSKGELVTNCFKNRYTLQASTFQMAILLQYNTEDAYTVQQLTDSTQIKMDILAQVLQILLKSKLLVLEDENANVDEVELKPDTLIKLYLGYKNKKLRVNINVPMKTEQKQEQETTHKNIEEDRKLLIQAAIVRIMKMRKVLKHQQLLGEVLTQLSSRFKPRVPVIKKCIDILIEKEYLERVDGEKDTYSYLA
# * hit, by the source's call. The full list was thinned out, with hits kept by preference.
SMILES,RBX1-CUL1 inh
O=c1/c(=C/c2ccccc2O)sc2n1C(c1cccs1)C1=C(N=2)c2ccccc2CC1 (stereo not given),-6
O=c1c(-c2nn[nH]n2)coc2ccc(Br)cc12,0
COC(=O)c1ccc(N2NC(=O)/C(=C/c3ccc(C)cc3)C2=O)cc1,27*
CO/C=C\C=C/c1nnn(-c2ccc(Cl)cc2)n1,38*
CN1C(=N)C(NC(=O)c2cccs2)C(=O)N(C)C1=O (stereo not given),0
CC(=O)Nc1nc(Cl)cn(-c2ccc(C)cc2)c1=O,6
COCCCNC(=O)CSc1nc2cc(OC)c(OC)cc2c2nc(-c3ccccc3)nn12,3
CCc1ccccc1N1C(=O)/C(=C/c2cccn2-c2ccc(Cl)cc2)C(=O)NC1=S,36*
COC12C=CC(CC1)C1=C2C(=O)c2c(OC(=O)c3ccccc3)ccc(OC(=O)c3ccccc3)c2C1=O (stereo not given),71*
O=C1NN(c2ccc(Cl)cc2)C(=O)/C1=C\c1cc(I)cc(I)c1O,-11
CCOc1ccccc1N1CCN(C(=O)/C=C/c2ccc(Br)cc2)CC1,-8
Cc1ccc(C)n1-c1cccc(Cl)c1Cl,3
CCOc1cc(/C=C2\C(=O)NN(c3ccccc3)C2=O)cc(Br)c1OCCCOc1ccc(Cl)cc1,-15
Cc1ccc(NC(=O)/C=C/c2ccc(C)o2)c(C)c1,0
O=C(/C=C/c1ccccc1)C1C(=O)C(=O)N(c2ccccn2)C1c1ccccc1 (stereo not given),8
Cc1ccc(NC(=O)c2c(N)sc3c2CCC3)cc1,-3
C[n+]1cc2sccc2c2cscc21,-9
CC1=Nc2nc(SCc3ccccc3)nn2C(c2cccs2)C1C(=O)Nc1ccccc1 (stereo not given),-11
CC(C)OC(=O)c1cccc(NC(=O)Cn2nnc3sc4c(c3c2=O)CCCC4)c1,5
Cc1ccccc1C(=O)NNc1ncnc2sc3c(c12)CCCC3,-5
O=C1c2ccccc2C(=O)N1CC#Cc1ccccc1,-7
C=CCSc1nc2ccccc2c(=O)[nH]1,2
CCOC(=O)c1ccc(N=C2S/C(=C/c3cc(OC)c(OC)c(OC)c3)C(=O)N2CC)cc1,4
O=C(O)c1ccc(-c2ccc(/C=C3\SC(=O)N(Cc4ccc(F)cc4)C3=O)o2)cc1Cl,92*
O=C1NN(c2cccc(F)c2)C(=O)/C1=C\c1ccc(-c2ccc(C(=O)O)cc2)o1,6
SMILES,RBX1-CUL1 inh
COc1ccc2c(c1)Cc1sc(NC(=O)c3cccc(F)c3)nc1-2,13
CCOC(=O)COc1ccc([N+](=O)[O-])cc1-c1ccnc2cc(-c3ccc(Cl)cc3)nn12,-6
CCCCNC(=O)c1nnn(-c2ccc(C)cc2)c1-c1ccco1,1
Cc1ccc(C)c(NC(=O)CCn2nc(C)c3c(C)n(-c4ccccc4)nc3c2=O)c1,34*
COc1ccc(/C=C/C(=O)C(C)(C)OC(C)=O)cc1,3
CC(CCc1nc2ccccc2o1)C1CCC2C3CC[C@@H]4CC(OCCC(=O)O)CC[C@]4(C)C3CC[C@]12C (stereo not given in full),40*
CCc1ccc(S(=O)(=O)n2nnc3ccccc32)cc1,26*
Cc1ccccc1NC(=O)CN1C(=O)S/C(=C\c2ccc(-c3cc(C(=O)O)ccc3C)o2)C1=O,-1
Cc1ccc(/C=C2\SC(=Nc3ccc(C)c(C)c3)NC2=O)o1,-5
CCOc1cc(/C=C2\SC(=S)N(c3ccc(OC)cc3)C2=O)ccc1OCC(=O)O,57*
Cc1ccc(CSc2nc3cccnc3n2Cc2ccc(C(=O)NCc3cccs3)cc2)cc1,-6
O=C(N/N=C/c1ccc[nH]1)c1cc(-c2ccncc2)nc2ccccc12,-5
CCc1nn(Cc2ccc(Cl)cc2)c(=O)c2cc3cc(C)ccc3n12,-7
O=C1C(=O)c2c(C(=O)c3ccccc3)coc2C(Cl)=C1Cl,89*
Cc1cc(C(=O)CSc2nnc3ccc4ccccc4n23)c(C)n1-c1cc(F)ccc1F,-3
COCCn1c(=O)c2c(nc3n(-c4ccc(F)cc4)c(C)c(C)n23)n(C)c1=O,9
CCOc1cc2c(cc1OCC)C(c1ccccc1OC)CC(=O)N2 (stereo not given),10
C=CCc1cc(/C=c2/sc3n(c2=O)C(c2cccc(OC)c2OCC)C(C(=O)OCC)=C(C)N=3)cc(OC)c1O (stereo not given),-11
O=C(C1=CCCC1)N1CCCC(CNS(=O)(=O)c2cccs2)C1 (stereo not given),7
CCC(C)NC(=O)c1c2c(nc3ccccc13)C(=O)N(C1CCCCC1)C2 (stereo not given),-1
Cn1c(CN2CCCCC2)nc2ccccc21,4
COc1ccc2nc(-c3ccccc3)cc(Cl)c2c1,-2
COc1cccc(N2C(=O)/C(=C/c3ccc(O)cc3)SC2=S)c1,8
N#CC1C(=N)Oc2n[nH]c(-c3ccc(-c4ccccc4)cc3)c2C1c1ccccc1F (stereo not given),6
